Only some compounds are listed: those with a hit (about 19% of all), similar ones and a draw of the others.
HT1080NT lethal: qHTS for induction of synthetic lethality in tumor cells producing 2HG: qHTS for the HT-1080-NT fibrosarcoma cell line. HT-1080-NT fibrosarcoma viability, CellTiter-Glo ATP luminescence, 48 h. Potency, µM (highest dose often 46.1 µM), for the others: at the top dose activity, negative = less viability, most hits filed as cytotoxic. 360,000 compounds, 1.6% hits;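 note: NT is the 2HG producing partner of a matched IDH1 knockdown line; 0% = DMSO-treated cells and -100% = media-only wells without cells; nearly all actives have a fitted effect of over 55% in size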
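HT-1080-NT fibrosarcoma cells (2HG-overproducing), 750 cells/well in RPMI with 5% FBS, dosed after 2 h and incubated 48 h at 37C. CellTiter-Glo luminescence normalized to DMSO and no-cell wells; concentration-response curves fitted and classed.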
TDP1 cell noCPT: qHTS for Inhibitors of human tyrosyl-DNA phosphodiesterase 1 (TDP1): qHTS in cells in absence of CPT; DT40 Tdp1-/- hTDP1 cells, no CPT, ATP luminescence, 48 h; Potency, µM (doses to about 46.2 µM), for inactives: at the top dose activity change, negative = growth inhibition, most hits filed as inhibitors; 420,000 compounds, 15% hits; AID 686978, 2013; note: nearly all actives have a fitted effect of over 55% in size
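Luminescent ATP content (CellTiter-Glo) served as the growth readout. Knockout chicken DT40 cells expressing human TDP1 were exposed to compounds without camptothecin for a minimum 48 hr at 37 °C.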
DT40 TDP1 CPT: qHTS for Inhibitors of human tyrosyl-DNA phosphodiesterase 1 (TDP1): qHTS in cells in presence of CPT; chicken DT40 Tdp1-/-;hTDP1 cells + 20 nM CPT, ATP luminescence, 48 h; Potency, µM (doses to about 46.2 µM), for the others: top-dose activity change, negative = growth inhibition, actives largely listed as inhibitors; 420,000 compounds, 12% hits; AID 686979, 2013; note: nearly all actives have a fitted effect of over 55% in size
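Cell growth measured by CellTiter-Glo luminescence after a minimum 48 h, 37 C compound exposure with 20 nM CPT in Tdp1-knockout DT40 cells stably expressing hTDP1, seeded 400/well; qHTS titration format.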
HT1080 IDH1KD tx: qHTS for induction of synthetic lethality in tumor cells producing 2HG: qHTS for the HT-1080-IDH1KD cell line | HT-1080 IDH1 knockdown viability, ATP luminescence, 48 h | Potency, µM (series often up to 46.1 µM), without a hit: at the highest dose activity, negative = toxicity, most hits filed as cytotoxic | 360,000 compounds, 2% hits;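 note: 0% = DMSO wells and -100% = cell-free medium wells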
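Viability of IDH1-knockdown HT-1080 fibrosarcoma cells was assessed by CellTiter-Glo after 48 h at 37 °C with titrated compound; concentration-effect curves were classified by fit quality and response size.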
KB-V1 cytotox: qHTS assay for MDR1-selective chemotherapeutics: Primary screen using the drug-selected MDR subline cells KB-V1; KB-V1 MDR cells viability, CellTiter-Glo, 72 h; Potency, µM (top dose mostly 46.1 µM), usual class: cytotoxic; 400,000 compounds, 3.4% hits; AID 1347076, 2019; note: nearly all actives have a fitted effect of over 60% in size
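Luminescent ATP read-out (CellTiter-Glo, 10 min) measures survival of drug-selected KB-V1 MDR cells after 72 h, 37 degrees C compound exposure. Medium: phenol-red-free DMEM, 10% FBS. Values from fitted concentration-response curves.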
KB-3-1 tox: qHTS assay for MDR1-selective chemotherapeutics: Primary screen using the parental adenocarcinoma cell KB-3-1; KB-3-1 viability, CellTiter-Glo ATP luminescence, 72 h; Potency, µM (top dose mostly 46.1 µM), hits mostly cytotoxic; 400,000 compounds, 1.4% hits; AID 1347075, 2019; note: nearly all actives have a fitted effect of over 60% in size
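KB-3-1 parental drug-naive adenocarcinoma cells in DMEM/10% FBS, incubated 72 h at 37 C with pin-transferred compounds across a concentration series. Viability by CellTiter-Glo luminescence; concentration-response curves fitted after normalization.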
Numbers without * were called inactive; i = inactive; u = inconclusive; x = no result shown; [ ] = another dose, or the depositor's remark. Calls come from the whole dose curve; as a rule, active = well fitted curve in the direction sought with a large enough effect; inconclusive = small, poorly fitted or top-dose-only effect, or another doubt; inactive = no such curve, though single readings can be large; an effect the other way counts as inactive or inconclusive. Unless noted, % is set by controls: 0 for no effect and ±100 for the full control effect; potency is the fitted concentration of half-maximal effect.

SMILES	HT1080NT lethal	TDP1 cell noCPT	DT40 TDP1 CPT	HT1080 IDH1KD tx	KB-V1 cytotox	KB-3-1 tox
COc1ccc(C(=O)Cn2nnc(-c3ccccc3NC(=O)C3CCCCC3)n2)cc1	0%	u	23µM*	-2%	u	i
Cc1cc(C)n2nc(CC(=O)NNC(=O)c3ccccc3Cl)nc2n1	8%	21%	-13%	10%	i	i
CC1(C)Cc2nc3sc4c(N(CCO)CCO)nnnc4c3cc2CO1	2%	-22%	-27%	-9%	i	i
CC(=O)Nc1cccc(C(=O)OCc2ccc(C(=O)Oc3ccc(Cl)cc3)cc2)c1	3%	-5%	-17%	-27%	i	i
CN(CC(=O)N1CCN(c2cccc(Cl)c2)CC1)S(=O)(=O)c1cccs1	-26%	16µM*	u	3%[9.24 µM]	i	i
O=C(Nc1cc(Cl)ccc1-n1cncn1)c1ccco1	0%	11%	-6%	-1%	i	i
COc1cc(C(=O)N2CCN(C(=O)c3ccccc3)CC2)cc(OC)c1OC	8%	4%	2%	6%	i	i
CN(C)c1ccc(C(C(=O)NCC2CCCO2)N(Cc2ccccc2)C(=O)c2snc(C(N)=O)c2N)cc1 (stereo not given)	-19%	18µM*	10µM*	-1%	u	i
CCOC(=O)[C@]12CCCC=C1N(Cc1cccc3ccccc13)C(=O)[C@H](CC(=O)N1CCCC1)C2	-10%	21µM*	u	-10%	9.2µM*	i
Cc1cc(OCC(=O)OC(C)C(=O)NC2CC2)c(C(C)C)cc1Cl (stereo not given)	1%	u	u	1%	u	i
CCOC(=O)CN(C(=O)CNC(=O)c1cccs1)C(C(=O)NC1CCCCC1)c1cccs1 (stereo not given)	17%	-26%	-14%	1%	21µM*	i
N#CC(C#N)=C1SC(=Nc2ccccc2)C(=Nc2ccccc2)N1c1ccccc1	u	8.2µM*	5.2µM*	u	u	21µM*
COc1cc(/C=C/c2ccnc3ccccc23)ccc1N(C)C	x	2.2µM*	2µM*	x	u	u
CCCN1C(C)C(C(=O)OCC)=CN(Cc2cccc(I)c2)S1(=O)=O (stereo not given)	-14%	16µM*	u	-11%	i	i
COc1ccc(Br)c(C(=O)OCC(=O)NC2CCCCCC2)c1	5%	12%	u	8%	i	i
CCOc1ccc2nc(NC(=O)c3ccccc3)sc2c1	x	23µM*	13µM*	x	u	u
Cc1cc(C)c(NC(=O)CSc2nc3ccccc3c(=O)n2CCCN2CCOCC2)c(C)c1	20%	u	u	5%	i	i
COc1ccc(NC(=O)Nc2cccc3c2O[C@H](CN(C)Cc2ccc(-c4ccccc4)cc2)[C@@H](C)CN([C@H](C)CO)C3=O)cc1	-23%	12µM*	8.2µM*	-3%	i	i
CC(C)(C)n1nnnc1C(c1cccs1)N1CCN(C/C=C/c2ccccc2)CC1 (stereo not given)	-3%	u	u	-9%	u	u
CCOC(=O)N1CCN(C(=O)CSc2nnc(-c3ccccc3OC)o2)CC1	14%	-26%	2%	9%	i	i

Assay outcomes from PubChem BioAssay.
